From the supplement of paper PMC5662767
Where a name gives a salt, the structure may show the parent alone.

System: Drosophila S2 cl14 SmoIP sensor cells
Assay: normalized SmoIP GFP fluorescence (untreated unstimulated = 0%, untreated Hh-stimulated = 100%); higher = more Smo activation sensor fluorescence
Settings: compound concentration: 2 uM, 24 h
[1] = stimulation: Hh conditioned medium (+Hh)
[2] = stimulation: mock conditioned medium (-Hh)
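Note: flow cytometry read-out as median GFP intensity of gated cells, compounds added 30 min before Hh-conditioned or mock medium, mock-treated cells serving as unstimulated baseline.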

Row | Compound | normalized SmoIP GFP fluorescence [1] [%] | normalized SmoIP GFP fluorescence [2] [%]
1 | CC(C)c1cc(C(=O)N2Cc3ccc(CN4CCN(C)CC4)cc3C2)c(O)cc1O | 107 | 13.8
2 | O=c1ncn2nc(Sc3ccc(F)cc3F)ccc2c1-c1c(Cl)cccc1Cl | 79.3 | -2.64
3 | CN1C(=O)C(Cc2c[nH]c3ccccc23)NC1=S (configuration not stated) [necrostatin-1] | 134 | -16.1
4 | CC1CCN(CC[C@H]2CCCN2S(=O)(=O)c2cccc(O)c2)CC1 | 108 | 1.21
5 | Cc1ccc(Sc2ccccc2N2CCNCC2)c(C)c1 | 169 | -11.4
6 | O=C1NC(=O)/C(=C/c2ccc3c(c2)OC(F)(F)O3)S1 | 114 | 7.01
7 | Cc1ccc(C(=O)N(CCCN)[C@@H](c2oc3cc(Cl)ccc3c(=O)c2Cc2ccccc2)C(C)C)cc1 | 141 | 2.05
8 | C[C@@H]1C[C@H]2[C@@H]3CCC4=CC(=O)C=C[C@]4(C)[C@@]3(F)[C@@H](O)C[C@]2(C)[C@@]1(O)C(=O)CO [Dexamethasone] | 86.8 | 5.66
9 | CCCC(=O)Nc1ccc(OCC(O)CNC(C)C)c(C(C)=O)c1 (configuration not stated) [acebutolol-hcl] | 106 | -3.5
10 | CCN(CC)CCOc1ccc(/C(=C(\Cl)c2ccccc2)c2ccccc2)cc1 [Clomifene-citrate-Serophene] | 139 | -11.6
11 | NC(=O)[C@@H](CCC(F)(F)F)N(Cc1ccc(-c2ncon2)cc1F)S(=O)(=O)c1ccc(Cl)cc1 | 116 | 0.489
12 | COc1ccc(CC(C)NCC(O)c2ccc(O)c(NC=O)c2)cc1 (configuration not stated) [formoterol-hemifumarate] | 129 | -8.77
13 | COc1cc(Nc2ncc(F)c(Nc3ccc4c(n3)NC(=O)C(C)(C)O4)n2)cc(OC)c1OC | 112 | -1.11
14 | CCCSc1nc(N[C@@H]2C[C@H]2c2ccc(F)c(F)c2)c2nnn([C@@H]3C[C@H](OCCO)[C@@H](O)[C@H]3O)c2n1 [ticagrelor] | 113 | -3.39
15 | O=C(Oc1cc(S(=O)(=O)c2ccccc2)ccc1[N+](=O)[O-])c1ccc(Cl)cc1 | 146 | 7.6
16 | Cc1ccc(Nc2nccc(N(C)c3ccc4c(C)n(C)nc4c3)n2)cc1S(N)(=O)=O [pazopanib] | 107 | 1.95

Row | Compound | normalized SmoIP GFP fluorescence [1] [%] | normalized SmoIP GFP fluorescence [2] [%]
17 | CNC(=O)[C@H](Cc1ccccc1)NC(=O)[C@H](CC(C)C)[C@H](CSc1cccs1)C(=O)NO | 94.8 | -2.48
18 | CNC(=O)CN1CCC(Oc2cc3c(Nc4cccc(Cl)c4F)ncnc3cc2OC)CC1 | 112 | -3.72
19 | O=C1c2ccccc2C(=O)c2c1ccc(O)c2O [Alizarin] | 141 | -7.96
20 | O=C1C[C@@H](c2ccc(O)cc2)Oc2cc(O)cc(O)c21 [Naringenin] | 106 | -6.61
21 | COc1ccccc1OCCNCC(O)COc1cccc2[nH]c3ccccc3c12 (configuration not stated) [carvedilol] | 118 | -7.78
22 | CC(=O)O[C@]1(C(C)=O)CC[C@H]2[C@@H]3C[C@H](C)C4=CC(=O)CC[C@]4(C)[C@H]3CC[C@@]21C [Medroxyprogesterone-acetate] | 116 | -1.83
23 | Nc1c(Br)cc(Br)cc1CN[C@H]1CC[C@H](O)CC1 [ambroxol-hcl] | 106 | -2.82
24 | CC(C)C[C@H](NC(=O)[C@H](CCc1ccccc1)NC(=O)CN1CCOCC1)C(=O)N[C@@H](Cc1ccccc1)C(=O)N[C@@H](CC(C)C)C(=O)[C@@]1(C)CO1 [carfilzomib-pr-171] | 80.7 | 5.7
25 | CN(C)CCN(Cc1ccccc1)c1ccccn1 [tripelennamine-hydrochloride] | 112 | -3.9
26 | CC/C(=C(\c1ccccc1)c1ccc(OCCN(C)C)cc1)c1ccccc1 [Tamoxifen-Citrate(Nolvadex)] | 112 | -6.61
27 | CCOC(=O)[C@H](CCc1ccccc1)N[C@@H](C)C(=O)N1Cc2ccccc2C[C@H]1C(=O)O [quinapril-hydrochloride-accupril] | 125 | 2.95
28 | O=C1c2ccc(Nc3ccc(F)cc3F)cc2CCc2ccc(OC[C@H](O)CO)cc21 [skepinone-l] | 101 | -4.13
29 | C[N+]1(C)CCC(=C(c2ccccc2)c2ccccc2)CC1 [diphemanil-methylsulfate] | 110 | -3.62
30 | COc1cc2c(N3CCN(C(=O)Nc4ccc(OC(C)C)cc4)CC3)ncnc2cc1OCCCN1CCCCC1 [Tandutinib-(MLN518)] | 99.7 | 1.89
31 | CN1CCC(NC(=O)c2cc(-c3c(O)cc(O)cc3Oc3ccc([N+](=O)[O-])cc3)on2)CC1 | 129 | 4.56
